Data: PubChem BioAssay (NCATS)
Inconclusive results are not listed. Activity calls are given as the source filed them. Unless noted, calls come from the whole dose curve; as a rule, active = well fitted curve in the direction sought with a large enough effect; inconclusive = small, poorly fitted or top-dose-only effect, or another doubt; inactive = no such curve, though single readings can be large; an effect the other way counts as inactive or inconclusive.

Columns and labels:
[1] = qHTS for Inhibitors of Plasmodium falciparum (DD2) proliferation (AID 504314);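 note: parasite DNA measured by SYBR Green fluorescence after red cell lysis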
Procedure, shortened: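 Parasite proliferation measured as SYBR Green signal from Plasmodium DNA, mature erythrocytes lacking DNA. 72 h incubation, 37C; activity scaled between vehicle and 0.29 uM artemisinin, with correction from vehicle-only plates.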

[2] = qHTS for Inhibitors of Plasmodium falciparum (7G8) proliferation (AID 504316); note: series mostly up to about 6.7 µM; nearly all actives have a fitted effect of over 65% in size
Procedure, shortened: (§1)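 Parasite growth measured as SYBR Green DNA fluorescence (ex 485, em 535 nm) after overnight lysis following 72 h culture at 37 °C, 0.3% parasitemia, 2.5% hematocrit. Values normalized against DMSO and 0.29 uM artemisinin controls, with plate-stack correction.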

[3] = qHTS for Inhibitors of Plasmodium falciparum (HB3) proliferation (AID 504318); note: nearly all actives have a fitted effect of over 60% in size
Procedure, shortened: as §1

[4] = qHTS for Inhibitors of Plasmodium falciparum (CP250) proliferation (AID 504320)
Procedure, shortened: as §1

[5] = target: Atrial natriuretic peptide receptor 1 (Homo sapiens) (UniProt P16066); test: Natriuretic polypeptide receptor (hNpr1) antagonism - Pilot CMLD screen (AID 1347052; calls by dose curve;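 note: HEK293 cells with hNpr1 stimulated by hNppA peptide at 0.1 nM; cGMP level read as GloSensor luciferase luminescence after agonist stimulation; series mostly up to about 9.2 µM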)
Sequence of Atrial natriuretic peptide receptor 1 (Homo sapiens) (P16066 whole entry, looked up): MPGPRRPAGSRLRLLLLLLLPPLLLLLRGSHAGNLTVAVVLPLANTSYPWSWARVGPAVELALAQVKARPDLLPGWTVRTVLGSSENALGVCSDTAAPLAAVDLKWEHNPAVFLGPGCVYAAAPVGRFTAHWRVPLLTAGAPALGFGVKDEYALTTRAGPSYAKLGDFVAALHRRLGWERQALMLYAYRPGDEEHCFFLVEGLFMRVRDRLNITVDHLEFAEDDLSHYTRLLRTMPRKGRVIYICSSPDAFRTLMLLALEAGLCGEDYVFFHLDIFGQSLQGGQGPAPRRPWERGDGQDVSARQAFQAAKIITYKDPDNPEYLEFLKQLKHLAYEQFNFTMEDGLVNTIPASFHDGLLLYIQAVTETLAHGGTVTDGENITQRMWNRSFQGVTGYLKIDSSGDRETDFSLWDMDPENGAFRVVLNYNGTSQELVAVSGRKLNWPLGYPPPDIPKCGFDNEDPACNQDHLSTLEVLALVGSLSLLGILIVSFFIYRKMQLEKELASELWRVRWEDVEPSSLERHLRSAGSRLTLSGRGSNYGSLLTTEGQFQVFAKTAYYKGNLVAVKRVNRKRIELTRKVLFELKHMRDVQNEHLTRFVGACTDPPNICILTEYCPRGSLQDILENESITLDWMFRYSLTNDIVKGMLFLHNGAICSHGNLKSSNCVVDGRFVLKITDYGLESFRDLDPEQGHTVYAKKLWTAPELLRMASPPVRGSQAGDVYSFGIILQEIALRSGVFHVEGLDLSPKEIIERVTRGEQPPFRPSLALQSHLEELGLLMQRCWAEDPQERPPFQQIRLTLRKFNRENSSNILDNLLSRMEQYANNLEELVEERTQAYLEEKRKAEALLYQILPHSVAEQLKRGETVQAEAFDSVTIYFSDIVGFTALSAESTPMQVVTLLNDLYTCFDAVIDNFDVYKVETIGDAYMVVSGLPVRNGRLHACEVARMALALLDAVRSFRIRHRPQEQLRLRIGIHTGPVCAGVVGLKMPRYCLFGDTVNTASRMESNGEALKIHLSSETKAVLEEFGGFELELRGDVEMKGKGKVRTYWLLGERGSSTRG

Measured: Potency

CCN(CC)CCCN1C(=O)C2=C(C1=O)C1N(C)c3ccccc3[C@@]13C[C@@H](CO)N(C(=O)CCC(=O)OC)C3=N2 (some centres undefined)
inactive: all assays above

C=C(Nc1ccc(OC)cc1)C(=O)OC
not listed: [4]
inactive: all other assays above

COc1ccc(COC(=O)NN=C2C[C@@H](O)[C@@H](O)[C@@H]3[C@H]4C(=O)N(c5cccc(Oc6ccccc6)c5)C(=O)[C@@H]4CC[C@H]23)cc1
inactive: all assays above

C=CC[C@@H]1C=C(C(=O)OC)N(C(=O)C(F)(F)F)[C@@H](c2ccccc2Br)[C@@H]1C
inactive: all assays above

C[C@H]1COc2c(N3CCN(C)CC3)c(F)cc3c(=O)c(C(=O)NCc4ccco4)cn1c23
inactive: all assays above

COC1=C[C@H](C(=O)NCc2ccccn2)[C@@]2(C)Cc3ccccc3[C@@H]2CC1=O
inactive: all assays above

CCOC(=O)CN1C(=O)NC(CCc2ccccc2)C(C(C)=O)=C1C (centres undefined)
inactive: all assays above

COC(=O)[C@H]1[C@H](CCc2ccccc2)NC(=O)N(Cc2ccccc2)[C@H]1C
inactive: all assays above

Cc1cccc(C)c1Nc1oc(-c2ccccc2)nc1-c1cccc2ccccc12
not listed: [2]
inactive: all other assays above

COC(=O)N[C@@H](c1ccccc1)C(C(=O)OC)C(=O)OC
inactive: [1] | [4] | [5]

CCOC(=O)C1(C(=O)OCC)CC2=C(C=CC3=C(C=C2)CC(C(=O)OCC)(C(=O)OCC)C3)C1
inactive: [1] | [4] | [5]
